Screening results as filed in PubChem.
A selection: hits, their analogues and other compounds. The true share with any hit is near 8.1%.
KB-3-1 cytotox: KB-3-1 parental cell cytotoxicity. KB-3-1 viability, CellTiter-Glo ATP luminescence, 72 h. Potency, µM (doses to about 46.1 µM), usual class: cytotoxic. 400,000 compounds, 1.4% hits. AID 1347075; further: nearly all actives have a fitted effect of over 60% in size
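Parental KB-3-1 adenocarcinoma cells in phenol-red-free DMEM with 10% FBS were pin-treated with compounds at several concentrations, incubated 72 h at 37 °C, and viability read by CellTiter-Glo luminescence; concentration-effect curves were fitted after normalization.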
MCF10A rereplic: induces DNA re-replication in MCF 10a normal breast cells | Potency, µM (highest dose often 46.1 µM), actives largely listed as activators | MCF 10A DNA re-replication, Hoechst nuclear intensity, 48 h | 350,000 compounds, 2.9% hits | AID 624296; further: nearly all actives have a fitted effect of over 50% in size
SW480 rereplic: inducers of DNA re-replication in SW480 colon cancer cells. Potency, µM (titrated, usually from 46.1 µM), most hits filed as activators. AID 624297. 340,000 compounds, 1.8% hits. SW480 DNA re-replication, Hoechst DNA content imaging, 48 h; further: nearly all actives have a fitted effect of over 55% in size
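DNA re-replication was detected as more nuclei of elevated Hoechst intensity after 48 hr exposure to compound (23 nL pinned per well of 250 cells).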
KB-V1 MDR tox: KB-V1 MDR subline cytotoxicity; Potency, µM (top dose mostly 46.1 µM), actives largely listed as cytotoxic; 400,000 compounds, 3.4% hits; KB-V1 MDR cells viability, CellTiter-Glo, 72 h; further: nearly all actives have a fitted effect of over 60% in size
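Following 72 h at 37 degrees C with compound, KB-V1 cell viability was read by CellTiter-Glo luminescence, medium being phenol-red-free DMEM plus 10% FBS; concentration-response parameters came from normalized, curve-fitted qHTS data.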
ELG1 DNA repair: inhibitors of ELG1-dependent DNA repair in HEK293T cells; HEK293T ELG1-luciferase reporter, luminescence, 16 h; DNA damage induced by 5-fluorouridine; Potency, µM (doses to about 46.1 µM), hits mostly inhibitors; 330,000 compounds, 2.3% hits; AID 504467; further: nearly all actives have a fitted effect of over 55% in size
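In this reporter screen, reduction of luminescence relative to DMSO vehicle indicated activity. Compounds and 5-fluorouridine were added together to 2,000 cells per well, incubated for 16 hr at 37 °C, then developed with ONE-Glo.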
Each line names hits and unclear results; the compound was inactive in the other large screens. The call rests on the fitted dose curve; in most records, active means well fitted curve in the direction sought with a large enough effect; inconclusive means small, poorly fitted or top-dose-only effect, or another doubt; inactive means no such curve, though single readings can be large; an effect the other way counts as inactive or inconclusive.

COC(=O)c1sc(N)c(C(=O)OC)c1COC(=O)[C@@H](NS(=O)(=O)c1cccc(Cl)c1)C(C)C	MCF10A rereplic inconclusive, ELG1 DNA repair 15µM
O=C(Nc1ccc2nc3n(c(=O)c2c1)CCCC3)c1cc([N+](=O)[O-])ccc1F	MCF10A rereplic 14.6µM, SW480 rereplic 14.6µM, KB-V1 MDR tox 16.4µM, ELG1 DNA repair inconclusive
N#Cc1cccc(C(=O)C(=O)N2CCCN(Cc3ccc(F)cc3)CC2)c1	KB-V1 MDR tox inconclusive (no result: MCF10A rereplic, SW480 rereplic, ELG1 DNA repair)
CC1(C)CC(=O)c2cc(C(=O)Nc3cccc4ccccc34)c(=O)[nH]c2C1	none (no result: MCF10A rereplic, SW480 rereplic, ELG1 DNA repair)
CCOc1cc(/C=N\NC(=O)c2c(C)nc3ccccn23)ccc1O	MCF10A rereplic inconclusive
CCc1nc2ccc(C(=O)NCCc3ccccn3)cn2c1N(CC)Cc1cccc(Br)c1	KB-V1 MDR tox inconclusive (no result: MCF10A rereplic, SW480 rereplic, ELG1 DNA repair)
Cc1sc2ncnc(SCC(=O)N3CCC(c4noc5ccc(F)cc45)CC3)c2c1C	KB-V1 MDR tox 10.3µM
O=C(N/N=C/c1ccccn1)c1cc(-c2ccncc2)nc2ccccc12	MCF10A rereplic inconclusive, ELG1 DNA repair inconclusive
CC(C)(C)C(=O)Cn1c(=N)n(Cc2ccccc2)c2ccccc21	KB-3-1 cytotox inconclusive, MCF10A rereplic 18µM, SW480 rereplic inconclusive, KB-V1 MDR tox inconclusive
CN(C)c1cccc(C(=O)Nc2nc3ccc(S(=O)(=O)N4CCCC4)cc3s2)c1	KB-3-1 cytotox 10µM, KB-V1 MDR tox 21µM (no result: MCF10A rereplic, SW480 rereplic, ELG1 DNA repair)
O=C(NCc1ccccc1)c1ccc2c(=O)n(CC3CCCO3)c(=S)[nH]c2c1 (stereo not given)	none
COc1ccc(N2CCN(C(CNC(=O)C(=O)NCc3ccc(C)cc3)c3cccnc3)CC2)cc1 (stereo not given)	none (no result: MCF10A rereplic, SW480 rereplic, ELG1 DNA repair)
COc1ccc(NC(=O)Cc2ccc(Cl)cc2)cc1NC(=O)c1ccco1	KB-V1 MDR tox 7.31µM, ELG1 DNA repair inconclusive
c1ccc(-c2nnc3sc(CN4CCC5(CC4)OCCO5)cn23)cc1	KB-V1 MDR tox 21µM
COc1ccc(-c2cn3c(C)c(C(=O)NCCN4CCOCC4)sc3n2)cc1	KB-V1 MDR tox 12µM
COc1ccc2cc3c(N)nn(C(=O)c4cccc(F)c4)c3nc2c1	SW480 rereplic inconclusive
Cc1ccc(Cn2c(C3CCCN3c3nc(C)cs3)nc3cc(C(F)(F)F)ccc32)cc1 (stereo not given)	KB-3-1 cytotox inconclusive, KB-V1 MDR tox inconclusive
Cc1cc(C)c(C#N)c(N2CCOCC2)n1	KB-V1 MDR tox inconclusive, ELG1 DNA repair inconclusive
COc1cccc(CNC(=O)CSc2cc(C)[nH]c(=O)n2)c1	KB-3-1 cytotox inconclusive (no result: MCF10A rereplic, SW480 rereplic, ELG1 DNA repair)
COc1ccc(OC)c(C(=O)CN2C(=O)C(=O)N(C3CCCC3)C2=O)c1	KB-V1 MDR tox inconclusive, ELG1 DNA repair inconclusive
C[C@H](CO)N1C[C@H](C)[C@@H](CN(C)S(=O)(=O)c2ccccc2)Oc2ccc(NS(=O)(=O)c3ccccc3)cc2C1=O	ELG1 DNA repair 23µM
CCn1c(SCC(=O)N2CCCCC2C)nc2ccsc2c1=O (stereo not given)	none
Nc1c(-c2ccccc2)c(CSc2nc3ccccc3[nH]2)nn1-c1ccc(Cl)cc1	KB-3-1 cytotox inconclusive, ELG1 DNA repair 6.51µM
CCc1ccc2oc(-c3ccc(NC(=O)c4cc(OC)c(OC)c(OC)c4)cc3)nc2c1	none (no result: MCF10A rereplic, SW480 rereplic, ELG1 DNA repair)
CN(C(=O)COc1ccc(-c2nnco2)cc1)C1CCS(=O)(=O)C1 (stereo not given)	none
CCCN(CC(=O)Nc1ccccc1C)C(=O)COc1c(Cl)cccc1Cl	KB-V1 MDR tox 5.8µM
CC(=O)c1ccc(N2CCN(C(=O)c3cc4c(s3)-c3ccccc3OC4)CC2)cc1	KB-V1 MDR tox 16µM (no result: MCF10A rereplic, SW480 rereplic, ELG1 DNA repair)
COc1ccc(NC(=S)Nc2ccc(OCc3ccccc3)cc2)c(OC)c1	KB-3-1 cytotox inconclusive, KB-V1 MDR tox 16.4µM
CCN([C@H](CO)CC(C)C)S(=O)(=O)c1ccccc1	none
Cc1cccc2nc(-c3cccnc3)c(NCCC(C)C)n12	MCF10A rereplic 21µM, KB-V1 MDR tox inconclusive
COc1ccc(/C=C/C(=O)c2cc3cccc(OC)c3oc2=O)cc1	KB-3-1 cytotox inconclusive, MCF10A rereplic inconclusive, SW480 rereplic inconclusive
C[C@H](CO)N1C[C@H](C)[C@H](CN(C)Cc2ccccc2)Oc2ncc(Br)cc2C1=O	KB-V1 MDR tox inconclusive (no result: MCF10A rereplic, SW480 rereplic, ELG1 DNA repair)
C=CCN(c1ccccc1OC)S(=O)(=O)c1cccc(C(=O)OCC(=O)N2CC(C)OC(C)C2)c1 (stereo not given)	KB-V1 MDR tox 4.1µM
O=C(CSc1nc2c(cnn2-c2cccc(Cl)c2)c(=O)[nH]1)NCCC1=CCCCC1	ELG1 DNA repair inconclusive
CCOc1ccc(-c2nc(SCC(=O)NC3CCCC3)c(-c3ccccc3)[nH]2)cc1OC	none (no result: MCF10A rereplic, SW480 rereplic, ELG1 DNA repair)
O=C(C1CC1)N1CCc2cc(S(=O)(=O)NCc3ccccc3)ccc21	SW480 rereplic inconclusive
COc1cccc(C(=O)NCCN2CCC(n3c(=O)[nH]c4ccccc43)CC2)c1	KB-3-1 cytotox inconclusive (no result: MCF10A rereplic, SW480 rereplic, ELG1 DNA repair)
CCCCOc1ccc(-c2cn3ccccc3n2)cc1[N+](=O)[O-]	MCF10A rereplic 11.6µM, KB-V1 MDR tox inconclusive, ELG1 DNA repair inconclusive
COc1ccc2cc3c(N)nn(C(=O)Cc4c[nH]c5ccccc45)c3nc2c1	KB-3-1 cytotox inconclusive, MCF10A rereplic inconclusive, SW480 rereplic inconclusive, ELG1 DNA repair 1.5µM
c1ccc2c(c1)CCCN2c1nc(N2CCOCC2)nc(N2CCOCC2)n1	ELG1 DNA repair 8.2µM
CCOC(=O)c1[nH]c(C)c(C(=O)N(C)Cc2ccccc2)c1C	KB-V1 MDR tox 16.4µM
COc1cc(C2c3c(oc4ccc(F)cc4c3=O)C(=O)N2c2nc(C)c(C)s2)cc(OC)c1OC (stereo not given)	none (no result: MCF10A rereplic, SW480 rereplic, ELG1 DNA repair)
Oc1ccc(C=NC2CCCCC2)cc1	SW480 rereplic inconclusive
C[C@@H](c1ccccc1)N1C[C@@H](COCc2ccccc2)Oc2cc(N3CC[C@@H](O)C3)ccc2S1(=O)=O	none (no result: MCF10A rereplic, SW480 rereplic, ELG1 DNA repair)
O=c1[nH]c2cc([N+](=O)[O-])c([N+](=O)[O-])cc2[nH]c1=O	SW480 rereplic 6.5µM
